# Test results reported in the supplement of paper PMC7724964.
# T1: GGA1 1-157 VHS (domain begin residue: 1, domain end residue: 157), Q9UJY5
# T1 chain: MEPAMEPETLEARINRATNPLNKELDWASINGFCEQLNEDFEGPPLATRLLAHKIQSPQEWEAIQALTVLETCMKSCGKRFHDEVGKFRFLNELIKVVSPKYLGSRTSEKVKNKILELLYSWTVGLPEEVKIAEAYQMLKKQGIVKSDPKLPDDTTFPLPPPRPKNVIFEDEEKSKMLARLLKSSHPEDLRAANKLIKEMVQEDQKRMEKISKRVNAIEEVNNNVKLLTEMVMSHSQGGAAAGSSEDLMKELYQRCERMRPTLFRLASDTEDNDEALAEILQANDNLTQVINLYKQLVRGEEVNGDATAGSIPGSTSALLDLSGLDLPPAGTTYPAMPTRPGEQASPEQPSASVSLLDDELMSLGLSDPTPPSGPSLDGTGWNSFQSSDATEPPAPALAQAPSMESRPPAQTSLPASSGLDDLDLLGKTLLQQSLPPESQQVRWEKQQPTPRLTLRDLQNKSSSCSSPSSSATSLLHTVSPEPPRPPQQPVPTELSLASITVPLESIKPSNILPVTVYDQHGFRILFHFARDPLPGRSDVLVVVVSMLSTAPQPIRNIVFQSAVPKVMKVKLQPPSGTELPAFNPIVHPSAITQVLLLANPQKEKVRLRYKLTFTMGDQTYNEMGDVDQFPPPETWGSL
# T2: GIGYF2 507-602 GYF (domain begin residue: 507, domain end residue: 602), Q6Y7W6
# T2 chain: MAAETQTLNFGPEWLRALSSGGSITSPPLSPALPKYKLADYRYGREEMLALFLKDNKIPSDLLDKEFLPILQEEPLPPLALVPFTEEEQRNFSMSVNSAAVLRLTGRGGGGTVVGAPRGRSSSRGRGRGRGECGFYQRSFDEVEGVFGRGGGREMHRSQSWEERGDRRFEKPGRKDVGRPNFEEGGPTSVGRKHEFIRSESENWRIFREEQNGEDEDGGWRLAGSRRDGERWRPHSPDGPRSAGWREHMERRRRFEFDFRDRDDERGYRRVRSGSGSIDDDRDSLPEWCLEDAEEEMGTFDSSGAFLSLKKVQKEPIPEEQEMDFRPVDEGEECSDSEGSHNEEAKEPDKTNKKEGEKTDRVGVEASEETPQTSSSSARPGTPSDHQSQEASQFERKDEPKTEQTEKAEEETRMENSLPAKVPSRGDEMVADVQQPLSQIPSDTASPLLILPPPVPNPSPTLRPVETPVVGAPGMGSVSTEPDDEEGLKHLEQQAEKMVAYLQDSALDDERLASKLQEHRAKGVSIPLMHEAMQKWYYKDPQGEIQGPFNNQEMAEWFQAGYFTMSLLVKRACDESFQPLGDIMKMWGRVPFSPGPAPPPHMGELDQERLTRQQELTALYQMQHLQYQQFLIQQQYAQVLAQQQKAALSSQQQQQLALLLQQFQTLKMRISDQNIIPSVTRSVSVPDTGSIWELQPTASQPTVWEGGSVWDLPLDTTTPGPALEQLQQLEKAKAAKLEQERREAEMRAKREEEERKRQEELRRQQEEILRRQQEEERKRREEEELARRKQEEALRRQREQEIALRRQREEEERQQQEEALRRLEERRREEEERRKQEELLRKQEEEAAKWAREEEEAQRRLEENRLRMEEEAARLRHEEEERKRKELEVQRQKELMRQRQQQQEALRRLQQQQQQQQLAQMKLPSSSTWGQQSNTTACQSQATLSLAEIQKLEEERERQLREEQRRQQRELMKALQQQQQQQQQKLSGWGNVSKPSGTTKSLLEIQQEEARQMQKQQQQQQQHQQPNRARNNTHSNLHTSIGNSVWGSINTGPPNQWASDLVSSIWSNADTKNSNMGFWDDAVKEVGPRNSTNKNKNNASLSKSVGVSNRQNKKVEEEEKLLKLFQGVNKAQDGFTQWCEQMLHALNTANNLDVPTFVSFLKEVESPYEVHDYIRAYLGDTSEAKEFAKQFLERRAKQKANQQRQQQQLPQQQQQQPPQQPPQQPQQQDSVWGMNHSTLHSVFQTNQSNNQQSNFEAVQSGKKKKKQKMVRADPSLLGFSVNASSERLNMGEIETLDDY
# T3: FRS3 12-117 IRS (domain begin residue: 12, domain end residue: 117), O43559
# T3 chain: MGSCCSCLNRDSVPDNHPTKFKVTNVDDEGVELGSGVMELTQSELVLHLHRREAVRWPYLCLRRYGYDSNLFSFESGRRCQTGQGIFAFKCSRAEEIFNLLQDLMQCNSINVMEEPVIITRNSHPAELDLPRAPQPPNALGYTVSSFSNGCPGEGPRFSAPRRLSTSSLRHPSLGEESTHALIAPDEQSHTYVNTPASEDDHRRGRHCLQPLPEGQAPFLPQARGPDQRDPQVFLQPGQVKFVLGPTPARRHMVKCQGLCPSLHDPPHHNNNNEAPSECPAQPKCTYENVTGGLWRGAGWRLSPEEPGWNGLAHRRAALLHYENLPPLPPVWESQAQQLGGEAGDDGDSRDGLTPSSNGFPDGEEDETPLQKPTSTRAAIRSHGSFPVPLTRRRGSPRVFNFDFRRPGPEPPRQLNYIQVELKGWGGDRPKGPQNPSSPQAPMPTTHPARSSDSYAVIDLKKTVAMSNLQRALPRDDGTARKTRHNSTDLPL
# T4: GIGYF1 448-540 GYF (domain begin residue: 448, domain end residue: 540), O75420
# T4 chain: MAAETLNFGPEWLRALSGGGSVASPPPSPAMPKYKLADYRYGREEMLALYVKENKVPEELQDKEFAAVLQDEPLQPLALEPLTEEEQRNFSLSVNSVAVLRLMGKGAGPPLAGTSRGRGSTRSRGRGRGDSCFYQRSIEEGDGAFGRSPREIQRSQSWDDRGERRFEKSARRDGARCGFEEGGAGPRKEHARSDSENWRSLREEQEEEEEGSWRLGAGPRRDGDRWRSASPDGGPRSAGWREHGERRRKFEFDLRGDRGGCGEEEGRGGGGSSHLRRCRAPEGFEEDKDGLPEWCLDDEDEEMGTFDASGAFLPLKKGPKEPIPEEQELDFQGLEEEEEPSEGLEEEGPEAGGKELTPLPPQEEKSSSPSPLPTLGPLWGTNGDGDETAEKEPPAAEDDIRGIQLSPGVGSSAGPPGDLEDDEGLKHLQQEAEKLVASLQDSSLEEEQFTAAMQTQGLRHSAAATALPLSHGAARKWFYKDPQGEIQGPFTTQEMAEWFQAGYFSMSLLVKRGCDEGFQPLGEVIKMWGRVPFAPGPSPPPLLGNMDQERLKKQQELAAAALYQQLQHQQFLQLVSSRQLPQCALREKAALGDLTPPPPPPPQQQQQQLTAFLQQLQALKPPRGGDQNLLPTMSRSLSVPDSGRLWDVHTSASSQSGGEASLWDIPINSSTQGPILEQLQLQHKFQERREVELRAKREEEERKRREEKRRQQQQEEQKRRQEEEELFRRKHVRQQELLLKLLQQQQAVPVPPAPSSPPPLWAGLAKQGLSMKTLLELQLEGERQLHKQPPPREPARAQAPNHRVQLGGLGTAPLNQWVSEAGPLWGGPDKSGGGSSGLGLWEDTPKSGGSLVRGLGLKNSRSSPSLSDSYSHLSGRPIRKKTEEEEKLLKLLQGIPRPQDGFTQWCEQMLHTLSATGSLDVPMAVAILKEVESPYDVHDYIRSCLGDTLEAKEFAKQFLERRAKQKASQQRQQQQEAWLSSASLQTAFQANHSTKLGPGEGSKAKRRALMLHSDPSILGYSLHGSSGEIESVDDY
# T5: GNA14 2-355 G-alpha (domain begin residue: 2, domain end residue: 355), O95837
# T5 chain: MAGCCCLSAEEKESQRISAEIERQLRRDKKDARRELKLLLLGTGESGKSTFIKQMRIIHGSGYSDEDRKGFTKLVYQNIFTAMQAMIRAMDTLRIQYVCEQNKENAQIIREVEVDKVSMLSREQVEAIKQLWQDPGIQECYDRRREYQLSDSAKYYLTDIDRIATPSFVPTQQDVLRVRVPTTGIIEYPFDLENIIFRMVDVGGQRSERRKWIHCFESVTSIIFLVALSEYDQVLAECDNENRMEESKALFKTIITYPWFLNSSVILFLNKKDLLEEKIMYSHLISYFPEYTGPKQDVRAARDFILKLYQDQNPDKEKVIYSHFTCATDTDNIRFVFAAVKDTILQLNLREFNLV
# B1: unnamed (peptide)
# chain: MEPFTTWDQLPWWMQE
# B2: unnamed (peptide)
# chain: HLDQPPWWTLQEWASH
# B3: unnamed (peptide)
# chain: VNNQWDNDVPMLSMFA
# B4: unnamed (peptide)
# chain: QRPPGNWGEVTQVPIL
# B5: unnamed (peptide)
# chain: WDIDMWDLQEWMMIQS
# B6: unnamed (peptide)
# chain: PQGTWFTIIQEPSQHD
# B7: unnamed (peptide)
# chain: WEDWMEDWRQWEEPRK
# B8: unnamed (peptide)
# chain: QHLWHWEDTDYYEWSE
# B9: unnamed (peptide)
# chain: HVEQWWTTESWPNWYT
# B10: unnamed (peptide)
# chain: NYPNHPPGYEKWFQTM
# B11: unnamed (peptide)
# chain: DEWGQWQLHESVFLME
# B12: unnamed (peptide)
# chain: VWQVPEWQTVQLEYMK
# B13: unnamed (peptide)
# chain: DHWGPPGLTWHVMERA
# B14: unnamed (peptide)
# chain: DWSQWQTAAMEEMITW
# B15: unnamed (peptide)
# chain: IQWNDMDFENLSGWWG
# B16: unnamed (peptide)
# chain: ASQWEWDDWLYIHSQT
# B17: unnamed (peptide)
# chain: QPDQIRFGPYISFSAI
# B18: unnamed (peptide)
# chain: MTWWVAPWNESLDLWE
# B19: unnamed (peptide)
# chain: EGMGPPGFWVGSDLRG
# B20: unnamed (peptide)
# chain: TPPGYTMLMKEHSARH
# B21: unnamed (peptide)
# chain: QTMTWEARDPSKMLEL
# B22: unnamed (peptide)
# chain: SEVHPPGFAQEHHIMQ
# B23: unnamed (peptide)
# chain: SFTWDSFESYVEPWKY
# B24: unnamed (peptide)
# chain: ARDLPPGFVMSPENAM
# B25: unnamed (peptide)
# chain: DGDVQKWGPYYSFTQQ
# B26: unnamed (peptide)
# chain: DEILLHLPWAAMHWEG
# B27: unnamed (peptide)
# chain: QTDDPMWIPHQWFQAG
# B28: unnamed (peptide)
# chain: SRWVQIMHNGEETDSY
# B29: unnamed (peptide)
# chain: WHGQEADDVQMLWHWS
# Target: GGA3 1-153 VHS (domain begin residue: 1, domain end residue: 153)
# Assay: phage ELISA signal ratio (GST-PRM binding over GST background); higher = stronger binding of peptide-phage to the PRM
# Outline: (§1)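 An M13 phage library with randomized hexadecapeptides on the gene-8 major coat protein, each peptide lacking cysteine and flanked by glycine, was selected for five rounds against human peptide recognition domains fused to the C-terminus of glutathione S-transferase (GST) and expressed in 96-well plates. Approximately 48 clones from rounds 4 and 5 went to phage ELISA. The reported value is the ELISA signal on the GST-domain fusion over the signal on GST alone, and positive clones were sequenced.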
row,Binder,phage ELISA signal ratio
1,B1,12.9
2,B2,12.2
3,B8,20.1
4,B9,15.3
5,B27,23.1
6,B29,5.39

# Target: T1, GGA1 1-157 VHS (domain begin residue: …
# Assay: as above
# Outline: as §1
row,Binder,phage ELISA signal ratio
1,B3,16.4
2,B5,13.9
3,B21,12.5
4,B26,22.3

# Target: T2, GIGYF2 507-602 GYF (domain begin …
# Assay: as above
# Outline: as §1
row,Binder,phage ELISA signal ratio
1,B4,9.77
2,B10,26.6
3,B19,14.7
4,B20,20.5
5,B22,23.9
6,B24,11.7

# Target: T3, FRS3 12-117 IRS (domain begin residue: …
# Assay: as above
# Outline: as §1
row,Binder,phage ELISA signal ratio
1,B6,5.78
2,B12,17.9
3,B18,10.5
4,B28,16.9

# Target: GGA3 579-723 Alpha_adaptinC2 (domain begin residue: 579, domain end residue: 723)
# Assay: as above
# Outline: as §1
row,Binder,phage ELISA signal ratio
1,B7,31.4
2,B11,27.9
3,B14,18.5
4,B15,4.03
5,B16,7.22
6,B23,9.04

# Target: T4, GIGYF1 448-540 GYF (domain begin …
# Assay: as above
# Outline: as §1
row,Binder,phage ELISA signal ratio
1,B13,10.1

# Target: T5, GNA14 2-355 G-alpha (domain begin …
# Assay: as above
# Outline: as §1
row,Binder,phage ELISA signal ratio
1,B17,24.3
2,B25,28.9
